# Source: PubChem BioAssay
# Sfp PPTase inh – inhibitors of Bacillus subtilis Sfp phosphopantetheinyl transferase; Q9F4F7; Biochemical Sfp PPTase activity, qHTS; Potency, µM, inactives show largest response in the series, negative = inhibition, hits mostly inhibitors; 310,000 compounds, 3.5% hits; AID 1490;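 note: the enzyme is Sfp with the accession as filed and its product quenches rhodamine fluorescence; 0% = enzyme reaction without inhibitor and -100% = no enzyme wells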
#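 Fluorescence-quenching assay: 15 nM Sfp-PPTase preincubated 15 min at room temperature with compound, then 5 uM rhodamine-CoA and 12.5 uM BHQ-2-labelled YbbR peptide added. Fluorescence (ex 525/em 598 nm) read at start and after 30 min; difference gives rate.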
# PINK1 expr mod – modulators of PINK1 expression. PINK1 immunofluorescence, high-content cytometry, 24 h. Potency, µM (series often up to 76.6 µM), for the others: at the highest dose activation (PINK1 increase), most hits filed as activators. 410,000 compounds, 0.2% hits; active = well fitted activation curve with a large enough effect; inconclusive = small, poorly fitted or top-dose-only effect; cell line not stated here; note: % of control where 0% means no effect; nearly all actives have a fitted effect of over 65% in size
#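 Compound titrations (5 concentrations, 24 h) on a stable cell line; DMSO and CCCP controls. Endpoint: fixed-cell PINK1 immunofluorescence with mitochondrial, cell and nuclear markers, scanned by microplate cytometer.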
# RORg inh – ROR gamma (mouse) transcription inhibition; P51450; 310,000 compounds, 5.4% hits; Drosophila S2 Gal4-RORgamma UAS-luciferase reporter, 20 h; AID 2551; Potency, µM (doses to about 53.6 µM), for inactives: at the top dose activity change, negative = inhibition, most hits filed as inhibitors; note: % is set by controls: 0 for no effect and ±100 for the full control effect; nearly all actives have a fitted effect of over 60% in size
#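 Luciferase reporter read in Schneider cells carrying Gal4-RORγ (mouse) and UAS-Photinus luciferase; cells given compound 1 h before 700 uM copper sulfate induction, then incubated 20 h at ambient temperature.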
# ClpP mod – qHTS Assay for Activators of ClpP | ATP-dependent Clp protease proteolytic subunit (Bacillus subtilis (strain 168)), P80244 | purified B. subtilis ClpP, FRET peptide cleavage, 20 min | Potency, µM (doses to about 57.5 µM), for the others: top-dose activity change, negative = active | 340,000 compounds, 1.9% hits; active = well fitted falling curve with a large enough effect; inconclusive = small, poorly fitted or top-dose-only effect; inactive = no such curve, though single readings can be large or run the other way; note: the source files actives as falling curves though it sought activators and does not explain the sign; nearly all actives have a fitted effect of over 65% in size
#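 ClpP 10 microg/mL final, pH 8 Tris/KCl buffer with BSA, glycerol, Tween-20; compound pinned in; FRET-FV substrate; RT 20 min; Ex320/Em430; ΔFRET vs ADEP 5.8 microM, DMSO, no enzyme.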
# Epigenetic derep – regulators of epigenetic silencing causing reporter derepression in mouse cells. murine LDR cells, GFP reporter derepression, 30 h. Potency, µM (top dose mostly 53.9 µM), for inactives: at the highest dose GFP activation, usual class: activators. 280,000 compounds, 0.2% hits. AID 1865; note: % of control where 0% means no effect; nearly all actives have a fitted effect of over 60% in size
#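 Murine LDR cells bearing a silenced CMV-driven GFP reporter were exposed to compound for 30 h at 37 C. After PBS washes, GFP-positive cells (20-120 um objects) counted by laser-scanning microplate cytometry.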
# Gal4-VP16 FLuc – counter-screen for ROR gamma inhibitors: Gal4-VP16 reporter | Drosophila S2 Gal4-VP16 UAS-luciferase, luminescence, 20 h | Potency, µM (top dose mostly 53.6 µM), inactives show at the highest dose activity, negative = inhibition, usual class: inhibitors | 310,000 compounds, 3.5% hits | AID 2546;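 note: Gal4-VP16 expression switched on by copper sulfate through the metallothionein promoter; % is set by controls: 0 for no effect and ±100 for the full control effect; nearly all actives have a fitted effect of over 50% in size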
# * hit, by the source's call; ? = inconclusive; · = not tested or not shown; [ ] = another dose, or the depositor's remark. A selection: hits, their analogues and other compounds. The true share with any hit is near 8.1%. Unless noted, calls come from the whole dose curve; as a rule, active = well fitted curve in the direction sought with a large enough effect; inconclusive = small, poorly fitted or top-dose-only effect, or another doubt; inactive = no such curve, though single readings can be large; an effect the other way counts as inactive or inconclusive. Potency is the fitted concentration of half-maximal effect.
SMILES,Sfp PPTase inh,PINK1 expr mod,RORg inh,ClpP mod,Epigenetic derep,Gal4-VP16 FLuc
Cc1ccccc1C(=O)NCC(=O)NNC(=S)NC(=O)c1ccccc1C,-18%,1%,5.6µM*,-2%,11%,?
CCC(CC)C(=O)Nc1cccc(C(=O)Nc2nccs2)c1,25%,·,-37%,-1%,-1%,0%
CCCCCc1cc(=O)[nH]c(=S)[nH]1,-5%,2%,3%,1%,0%,4%
COc1ccc(NC(=O)c2oc3ccccc3c2NC(=O)COc2ccc(F)cc2)c(OC)c1,·,1%,·,1%,-1%,·
CCOc1ccc(NS(=O)(=O)c2ccc3[nH]cc(C(=O)N4CCCCCC4)c(=O)c3c2)cc1,·,3%,·,-9%,1%,·
COc1ccc(C(=O)CC(=O)C(=O)Nc2cccc(C(C)=O)c2)cc1,-3%,3%,-22%,·,·,5%
CCOc1ccc2nc(NCCNC(=O)C3CC3)c(C)cc2c1,-1%,-1%,2%,40µM*,0%,4%
Cc1cc(-c2csc(N)n2)c(C)n1C,20µM*,0%,-20%,1%,0%,13%
COc1cc(SC#N)ccc1N=Cc1c(C)[nH]n(-c2cccc3ccccc23)c1=O,-10%,-2%,?,28µM*,?,?
CCn1ncc(Cl)c1C(=O)NC(=S)Nc1ccccc1Br,-19%,-1%,8.9µM*,-1%,·,8.9µM*
O=C(NN1C(=O)c2cc(Br)ccc2NC1c1cc(Br)cc(Br)c1O)c1ccncc1 (stereo unspecified),2%,1%,5µM*,·,1%,7.9µM*
CCCCCCCCCCCCCCCC[n+]1ccc(/C=C/c2c(C)[nH]c3ccccc23)cc1,·,·,·,-2%,·,·
CN1C(=O)c2cccc(NCCCN3C(=O)c4ccccc4C3=O)c2C1=O,8%,7.1µM*,4%,-2%,?,-9%
COc1ccc2[nH]c3c(=S)nc[nH]c3c2c1,50µM*,1%,?,·,-1%,1%
Cc1ccc(-c2nc3n(n2)Cc2ccccc2-3)cc1,-1%,4%,?,-1%,-1%,10µM*
CC(=O)Nc1ccc2nc(NC(=O)c3cccs3)sc2c1,-6%,1%,-40%,·,5%,-26%
COc1cc(NC(=S)N2CCc3ccccc3C2)cc(OC)c1,15%,0%,14µM*,·,-1%,?
Cc1ccc(NC(=O)/C=C/c2ccc([N+](=O)[O-])s2)cc1,7%,?,?,-3%,8.9µM*,?
Cc1ccc2nc3c(cc(C(N)=S)c(=N)n3CCCOC(C)C)c(=O)n2c1,45µM*,8%[38.3 µM],3%,22µM*,?,-18%
O=C(c1cccc(S(=O)(=O)Nc2ccccc2Cl)c1)N1CCCCCC1,·,-2%,·,-2%,·,·
Fc1cccc(CCN2C(=S)NC[C@@H]2Cc2ccccc2)c1,15%,0%,2.2µM*,0%,1%,7.1µM*
COc1ccccc1/C=C/C=N/NC(=O)c1ccncc1,-5%,3%,5.6µM*,·,0%,11µM*
O=C(N/N=C/C=C/c1ccccc1[N+](=O)[O-])c1ccncc1,26%,0%,11µM*,·,-2%,20µM*
CN(C)c1ccc(/C=C/c2ccnc3ccc(O)cc23)cc1,·,6%,·,-3%,·,·
